# Only some compounds are listed: those with a hit (about 6.9% of all), similar ones and a draw of the others.
# HP1b binding inh – blocks HP1-beta chromodomain binding to methylated histone tails; P83916; AID 540317; AlphaScreen HP1-beta / biotin-H3K9me3 peptide binding; Potency, µM (series often up to 114 µM), without a hit: top-dose activity change, negative = inhibition, actives largely listed as inhibitors; hit rate 0.56% among 390,000; also: nearly all actives have a fitted effect of over 70% in size
# Target sequence (P83916 whole entry, looked up): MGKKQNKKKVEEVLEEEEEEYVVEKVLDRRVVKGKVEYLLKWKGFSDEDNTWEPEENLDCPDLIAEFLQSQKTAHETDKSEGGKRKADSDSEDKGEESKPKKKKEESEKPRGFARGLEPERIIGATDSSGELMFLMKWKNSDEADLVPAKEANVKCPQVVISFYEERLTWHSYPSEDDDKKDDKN
#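 Compound inhibition of the preformed complex between 50 nM HP1-beta and 50 nM biotinylated H3K9me3 peptide was read by AlphaScreen. Buffer was PBS pH 7.4 with 0.01% Tween-20. Incubations ran 30 min at room temperature, with 10 ug/mL donor/acceptor beads.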
# JMJD2A Tudor inh – blocks the human JMJD2A Tudor domain; Potency, µM (top dose mostly 114 µM), for the others: at the top dose activity change, negative = inhibition, most hits filed as inhibitors; AlphaScreen JMJD2A-Tudor / H3K4me3 peptide binding; hit rate 4.4% among 390,000; AID 504339; O75164; also: % is scaled to controls: 0 for no effect and ±100 for the full control effect; nearly all actives have a fitted effect of over 50% in size
# VDR inh – inhibitors of human vitamin D receptor. VDR-SRC2-3 peptide fluorescence polarization, 2 h. Potency, µM, inactives show max response, negative = inhibition, hits mostly inhibitors. hit rate 0.93% among 400,000; also: % is scaled to controls: 0 for no effect and ±100 for the full control effect
#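 The screen uses fluorescence polarization to detect compounds that interfere with recruitment of the SRC2-3 coactivator peptide to VDR; plates are read after 2 h at room temperature.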
# L3MBTL1 block – inhibitors of human L3MBTL1; Q9Y468; AlphaScreen L3MBTL1–H3K9me1 peptide binding; Potency, µM (doses to about 57.1 µM), without a hit: top-dose activity, negative = inhibition, usual class: inhibitors; hit rate 0.66% among 230,000; also: % is scaled to controls: 0 for no effect and ±100 for the full control effect; nearly all actives have a fitted effect of over 60% in size
#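 AlphaScreen proximity signal between nickel-chelate acceptor and streptavidin donor beads (final 10 ug/mL) reports binding of 50 nM L3MBTL1 to 75 nM biotin-H3 K9me1 peptide; complex incubated with compounds 30 min at room temperature; cefsulodin titration as control.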
# PLK1 PBD block – inhibitors of human PLK1 polo-box domain binding | P53350 | Plk1 PBD binding of FITC phosphopeptide, fluorescence polarization | Potency, µM, without a hit: max response, negative = inhibition, usual class: inhibitors | hit rate 2.8% among 360,000; also: series mostly up to about 57 µM; % is scaled to controls: 0 for no effect and ±100 for the full control effect; nearly all actives have a fitted effect of over 65% in size
# BAZ2B block – BAZ2B (human) inhibition | Potency, µM (highest dose often 114 µM), for the others: at the top dose activity change, negative = inhibition, usual class: inhibitors | Q9UIF8 | AlphaScreen BAZ2B-H3K14Ac peptide displacement | AID 504333 | hit rate 4.4% among 360,000; also: % is scaled to controls: 0 for no effect and ±100 for the full control effect; nearly all actives have a fitted effect of over 60% in size
#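 BAZ2B 50 nM plus b-H3(5-23)K14Ac 50 nM, PBS pH 7.4/0.01% Tween-20, 30 min RT; compound added (max 110 uM), 30 min RT; streptavidin donor/Ni-chelate acceptor beads 10 ug/mL final, 20 min dark; AlphaScreen read.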
# Numbers without * were called inactive; ? = inconclusive; · = not tested or not shown; ! = not confirmed by another sample; [ ] = remark or other dose. Calls follow the shape of the dose curve; as a rule, active = well fitted curve in the direction sought with a large enough effect; inconclusive = small, poorly fitted or top-dose-only effect, or another doubt; inactive = no such curve, though single readings can be large; an effect the other way counts as inactive or inconclusive. Potency is read from the fitted curve at half-maximal effect.
SMILES,HP1b binding inh,JMJD2A Tudor inh,VDR inh,L3MBTL1 block,PLK1 PBD block,BAZ2B block
CCC1(c2ccccc2)NC(=O)N(CC(=O)Nc2ccc(OC)nc2)C1=O (stereo not drawn),6.5%,-6.8%,2.5%,·,13.4µM*,-8.5%
NC(=S)N/N=C/c1ccc(-c2cc(Cl)cc(Cl)c2)o1,9.1%,-34.7%,?,·,-24.2%,-33.4%
CCc1ccc2oc(-c3cc(N)ccc3Cl)nc2c1,7.4%,-4.7%,2.6%,·,-7.1%,?
COc1ccc(C2CC(=O)N3CN(Cc4ccco4)CSC3=C2C#N)cc1 (stereo not drawn),?,7.08µM*,28.2µM*,-5.5%,26.7µM*,?
Cc1[nH]c2ccccc2c1CCNS(=O)(=O)c1ccc(S(N)(=O)=O)cc1,0.5%,?,-9.0%,·,-21.6%,-16.8%
COc1cccc(CNC(=O)Cn2nc(N3CCN(c4ccccc4OC)CC3)ccc2=O)c1,9.6%,-31.8%,10.9%,·,·,-18.5%
CCN(CC)c1ccc(NC(=O)c2ccc(S(=O)(=O)N3CCOCC3)cc2)cc1,?,44.7µM*,-0.4%,-18.4%,5.8%,·
CCC(=O)NC(=S)Nc1ccc(S(=O)(=O)N2CCN(C)CC2)cc1,14.3%,-30.6%,4.1%,6.2%,-1.2%,6.2%
CCCN1CCC(=O)N(C(CSc2ccc(Br)cc2)c2ccccc2)CC1 (stereo not drawn),1.9%,-32.4%,-9.2%,·,·,·
CCOC(=O)c1sc2nc(C)nc(N3CCN(S(=O)(=O)c4ccccc4)CC3)c2c1C,-14.0%,-26.0%,-8.4%,1.6%,23.8µM*,·
CC(C)(C)c1ccc(C(=O)NN=C2CCCC2)cc1,33.6%,-7.5%,1.9%,-5.6%,4.4%,4.6%[0.457 µM]
CN(C)c1nc(-c2cccc(NS(C)(=O)=O)c2)nc2ccccc12,·,·,-6.0%,·,·,·
CCC(=O)OCC(=O)[C@@]1(OC(=O)CC)[C@H](C)C[C@@H]2[C@@H]3[C@H]([C@@H](O)C[C@@]21C)[C@]1(C)C=CC(=O)C=C1C[C@@H]3Cl,·,·,-3.4%,·,·,·
c1ccc(CNCC2COc3ccccc3O2)cc1 (stereo not drawn),23.5%,-3.1%,-6.8%,11.0%,-10.6%,-1.5%
Cc1ccc(-n2c(C)cc(C(=O)CSc3nnnn3C)c2C)cc1,-17.7%,?,11.3%,-19.6%,-5.9%,50.1µM*
O=C(O)CCCN=CC1=C(O)CNC1=O,-16.1%,22.4µM*,?,-0.6%,29.9µM*,-17.5%
CCC(=O)Nc1nnc(S(=O)(=O)N2CCCCCC2)s1,?,11.2µM*!,0.7%,-1.8%,-9.0%,7.08µM*!
CCc1ccccc1NC1=NCC(=O)N1Cc1ccccc1,32.2%,-0.3%,-6.6%,-25.0%,0.6%,79.4µM*
COc1ccc(OC)c(NC(=O)CCN2CC(C)CC(C)C2)c1 (stereo not drawn),19.3%,-18.9%,-21.1%,-4.6%[2.29 µM],23.8µM*,6.6%
COC(=O)CCC(=O)OC1(C)C(=O)C2=CN(c3ccc(OC)cc3)C(c3ccc(OC)cc3)=CC2=C(Br)C1=O (stereo not drawn),?,39.8µM*,?,·,?,·
CCOC(=O)c1ccc(NC(=O)NNS(=O)(=O)c2cc(OC)ccc2OC)cc1,46.4%,-6.2%,-3.2%,·,0.6%,-23.7%
Cc1cc(C(=O)CSc2ncccn2)c(C)n1Cc1ccco1,48.0%,-11.0%,12.6%,-0.6%,-5.8%,8.1%
Oc1ccc(Br)cc1C=Nc1ccc(Cl)cc1,-17.7%,-32.3%,-4.1%,·,21.2µM*,·
COc1ccc(NC(=S)N/N=C/c2cccn2Cc2ccccc2F)cc1,22.2%,-5.5%,-8.0%,·,2.9%,-19.2%
COc1cc(CN2CCN(Cc3ccc(SC)cc3)CC2)cc(OC)c1O,25.1µM*,0.891µM*,26.7%,-11.5%,-8.2%,50.1µM*
CCC(=O)N1CCc2cc(S(=O)(=O)NCCC(=O)Nc3cc(C)cc(C)c3)ccc21,?,-32.8%[57.1 µM],-7.5%,38.7%,26.7µM*,14.3%
CCN(CC)C(=O)C1CCCN(Cc2cccc(F)c2)C1 (stereo not drawn),-45.7%,3.16µM*,9.6%,3.7%,-0.2%,?
CCCN(C(=O)Cc1nc(N)n[nH]1)C1(C(=O)Nc2ccccc2C)CCCCC1,20.4%,?,-2.3%,?,-3.2%,44.7µM*
O=C(CC1(O)C(=O)Nc2ccccc21)c1ccc(-n2cccc2)cc1 (stereo not drawn),-11.4%,-18.3%,-4.7%,-8.8%,1.5%,?
Cc1cc2cc(C(c3nnnn3Cc3ccccc3)N3CCc4ccccc43)c(=O)[nH]c2cc1C (stereo not drawn),-0.9%,?,6.7%,·,-6.3%,?
